22 molecules from PubChem BioAssay AID741 (SRMLSC, 2007) can be followed below.

Records with an inconclusive call do not appear. The source made the active and inactive calls. Rule as the data show it: active = toxicity enhancement factor above about 0.054; inconclusive = between about 0.00067 and that limit; inactive = weaker than that.

As a reminder, the viability is a read-out of living cells in per cent, often relative to untreated cells.

This assay is described as follows: reversers of MRP drug resistance, dose response, cell-based (AID 741). To be noted: MRP-overexpressing cells, viability with/without cytotoxic drug; slope difference: measured here: slope difference tox minus reversal, stronger effect = higher value; toxicity enhancement factor: stronger effect = higher value; viability: measured here: viability series, compound alone, at 10 µM, stronger effect = lower value.
`CCOc1nc2c(c(=O)n(C)c(=O)n2C)n1Cc1ccccc1Cl`: the viability is 71%, the toxicity enhancement factor is -0.0077 (inactive) and the slope difference was -0.531.

For `CC1=NN(C(N)=S)C(=O)C1N=Nc1ccccc1C` (stereo unspecified), the toxicity enhancement factor was -0.0057 (inactive), the viability is 92.1% and the slope difference was -0.556.

Consider `CC(=O)Oc1cccc2c1C(=O)c1c(OC(C)=O)cc(C(=O)O)cc1C2=O`, for which the slope difference was -1.12, the toxicity enhancement factor was -0.0114 (inactive) and the viability turned out to be 89.5%.

As for `Cc1cccc(OCc2nnc(SCC(=O)c3ccccc3)o2)c1`, the viability came to 97.4%, the toxicity enhancement factor is -0.007 (inactive) and the slope difference was -0.739.

For the molecule `CSc1cccc(NC(=O)C2CCN(S(C)(=O)=O)CC2)c1`, the toxicity enhancement factor was -0.0028 (inactive), the viability is 94.7% and the slope difference is -0.244.

With `COC(=O)c1ccccc1NC(=O)c1cccs1`, the toxicity enhancement factor is -0.0023 (inactive), the viability is 87.5% and the slope difference was -0.205.

For `CCOC(=O)/C(C#N)=C/c1cc(C)n(-c2ccc(C)cc2)c1C`, the viability worked out at 63.7%, the toxicity enhancement factor is -0.0003 (inactive) and the slope difference was -0.0151.

As to `O=C1CCCC2=C1C(c1cccs1)n1nc(SCc3ccccc3F)nc1N2` (stereo unspecified), the slope difference worked out at 2.51, the viability came out at 69.6% and the toxicity enhancement factor is 0.0631 (active).

As to `Cc1ccc(CN(C(=O)c2ccco2)C(C(=O)NC2CCCC2)c2ccc(N3CCOCC3)cc2)cc1` (stereo unspecified), the toxicity enhancement factor is 0.0523 (active), the slope difference amounted to 2.19 and the viability was 72.9%.

Consider `O=C(CSc1nnnn1-c1ccccc1)N1CCc2ccccc21`, for which the toxicity enhancement factor was -0.0102 (inactive), the slope difference was -1.04 and the viability is 85.8%.

For `CCCNS(=O)(=O)c1ccc(NC(=O)c2ccccn2)cc1`, the slope difference is -0.0969, the viability worked out at 99.5% and the toxicity enhancement factor is -0.001 (inactive).

Consider `c1ccc2c(N3CCOCC3)nc(-c3ccncc3)nc2c1`, for which the toxicity enhancement factor was -0.0239 (inactive), the slope difference was -1.84 and the viability is 66.1%.

As to `O=C(O)Cc1ccc(-c2ccccc2)cc1`, the slope difference is -0.343, the viability worked out at 99.6% and the toxicity enhancement factor was -0.0033 (inactive).

`CCOC(=O)c1c(C)[nH]c(N=Nc2ccc(C)cc2)c1C`: the slope difference is -0.597, the toxicity enhancement factor is -0.006 (inactive) and the viability was determined as 98.7%.

Take `CN1C(C(=O)Nc2ccccn2)=C(O)c2ccccc2S1(=O)=O`: the viability came to 92.3%, the toxicity enhancement factor is -0.0045 (inactive) and the slope difference was -0.409.

On to `Cn1c(=O)c2c(nc(NC3CCCCC3)n2CC(O)COc2ccccc2)n(C)c1=O` (stereo unspecified), for which the slope difference is -0.557, the viability amounted to 68.8% and the toxicity enhancement factor was -0.0085 (inactive).

Consider `CN1C(C(=O)Nc2ccccn2)=C(O)c2sccc2S1(=O)=O`, for which the slope difference is -0.669, the viability was 103% and the toxicity enhancement factor is -0.0064 (inactive).

Consider `COC(=O)Nc1ccc(S(=O)(=O)Nc2ccc(O)cc2)cc1`, for which the viability stood at 90.5%, the toxicity enhancement factor is -0.0016 (inactive) and the slope difference is -0.156.

Regarding `CCCNc1nc2c(c(=O)n(C)c(=O)n2C)n1Cc1ccc(F)cc1`, the toxicity enhancement factor is -0.0012 (inactive), the slope difference was -0.107 and the viability came to 92.8%.

Turning to `COc1cc(/C=C/C(=O)CC(=O)/C=C/c2ccc(O)c(OC)c2)ccc1O`, the viability was found to be 24.1%, the slope difference was -2.01 and the toxicity enhancement factor was -0.0391 (inactive).

Turning to `O=C(Cc1cccs1)N1CCC(c2nc3c(nnn3Cc3ccccc3Cl)c(=O)[nH]2)CC1`, the toxicity enhancement factor is -0.0052 (inactive), the slope difference was -0.454 and the viability was determined as 82.5%.

For the molecule `CCCCC1C(=O)N(c2ccccc2)N(c2ccccc2)C1=O`, the slope difference is -0.496, the toxicity enhancement factor is -0.0047 (inactive) and the viability worked out at 101%.
